# Test results taken from the supplement of paper PMC6555819.
# Tested on: VDR:RXRa (NR concentration 270 nM, RXRa partner concentration 90 nM)
# Test: PBM binding z-score (relative to random genomic background probes); higher = stronger binding; sequences stand for … in GC…GCGATTGACAGCGTAGAATGAAGG
# Method: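 Protein-binding microarray (Agilent 4x180K custom design, double-stranded 60-nt probes: 5' GC cap, 34-nt variable region, 24-nt constant primer region; full probe sequence given). Purified or IVT nuclear receptor:RXRα heterodimers (3:1 NR:RXRα, mostly 270:90 nM) or homodimers were incubated for 1 h in PBS with 2% milk and no ligand, then detected with Alexa488 antibodies. Fluorescence from o1-orientation probes (~5 replicates averaged) was converted to z-scores against 500 random hg19 background probes. Variable regions are seed direct-repeat (DR0–DR5) sites, all their single-nucleotide variants and half-site ablations.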
row,Sequence,PBM binding z-score
1,CCTACTGCGCCATTCAGAGGTCATTGATCATATG,3.85
2,AGAATGAGGTTACCAAAGATCAAGGAAACGCTTG,1.81
3,AGTCAAAGTTCACTGGGTAACGTAAGATTCAGCT,4.34
4,CGAACCAGGTCAGAACAGGACAGTGAAGGATGAT,1.44
5,CCTACTGGGCCAAGGTCACTGATCAGTCAAAGCA,2.92
6,CCTACTGGGCCAGAAAGGTCATTGATGCCGATAA,4.91
7,CCTTGCGGGTCACGAGGTTATAGCACGACGAGCG,4.93
8,TCTTGTAGATCAGTAGGTTAAGAAAGCTGGCCAA,0.673
9,GCTTACGGGCCAAAGGTTATAGCATGAATAGAAT,0.816
10,CGAACGAGGGCATGAGTTGATAGCAAATGCCGAT,1.43
11,ACTATTAGTTGACTTAGGGCAACCAATACGACGC,0.354
12,ATCGACAGGTCGTGAGGTGAGTATACAGAAAGGC,1.12
13,CCTCAAAGTTCAAGGTAACGTAACAGAAAGCAGC,4.07
14,TCTAGCAGGCCAGAGGGTCTCTCAAGAGGTACGG,-0.687
15,CGAACTAGGCCAAGGACAGTGAATCTCCGCACGC,-0.579
16,CCGAGTAGGTTATGCGGCATTCAGGCAACGGTGA,-0.251
17,TGAATGAGGTTAAAGATCAGGGAACGTGGCGTCG,1.99
18,CCTAGCAGGCAAATCTGGGTCACTCAAGGCTTGA,0.335
19,ATATGTAGGTTATCAGGTCATTCAGTTTGCGCAT,4.71
20,CCGACTGGGGCAGAAAGGTTACCCTACCATCCGG,0.717

row,Sequence,PBM binding z-score
1,GCTTACGGTTCAAAGGTTATAGCATGAATAGAAT,4.41
2,AGTCAAAGTTCAGGACTAGGTAACGTAAAGCACG,2.4
3,CCGAGTAGGTTATGGGGTATTCAGGCAACGGTGA,0.559
4,CAGCCTAGGACAGGGCCAGTATAGGAGGAACGTT,-0.833
5,CAGCCTAGGTCAGGGCCAGTATCGGAGGAACGTT,-0.0138
6,CAAACTAGCTCACCGGAAGGTCAAAGTCCGCATG,2.8
7,GCGACTGGGGCAAAGCAGTTTACCATAAGGTTGG,0.278
8,TCGAGGAGGTTAGGGGCATTCAGAATGGCGTCGA,1.03
9,CAAACTAGGTCAAGATCAAAGTCGGTTTGTGCCA,1.52
10,CGAACTAGGTCACAGAGGTCAAAGTCCGTGCGTA,8.3
11,AGAACGAGGGCACGCCGAGTTGATAGCAGAGTAG,2.27
12,GCTGCTAGGTCAGGTTGGTCAGGTAACGGGTACG,0.625
13,CCGAGTATGTTATGGGGCATTCAGGCAACGGTGA,-0.0094
14,TCATATAGGTAATACAGGTGATAGTCGGCATCTA,1.04
15,GCAGACAGGTGATACGCAGGTAACTCAGGGTGGC,-0.655
16,AGAATGAGGTTATTAAGATCAGGGAGTTGCGGTC,2.3
17,AGTCAAAGTTCAGGAAGAGGTAACGTAAAGCACG,2.96
18,TCATATAGGTTATACAGGTGAAAGTCGGCATCTA,2.48
19,TCTTGTAGATCAGCAGGAGGTTAAGAAAGATCGA,0.561
20,AGTCACAGTTCACTAGGTAACGTAAGATTCAGCT,1.81
